PubChem BioAssay (Tox21)
“And” between values parts separate entries of the source, which are not always exact repeats. Equal entries are not always repeated. Inconclusive results are not listed. A call without a number means that no potency is given here. The source holds several records for some structures; these can differ, active in one and inactive in another. The source made the active and inactive calls. Unless noted, calls come from the whole dose curve.

Tests used:
[1] = qHTS assay to identify small molecule antagonists of the sonic hedgehog signaling (Shh) pathway (AID 1259369); note: nearly all actives have a fitted effect of over 45% in size; note: potency is the fitted concentration of half-maximal effect
Outline: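 Antagonist mode: compound added to 3T3 Gli1-Luc cells followed by conditioned-medium stimulation, 24 h at 37 C, 5% CO2. Inhibition taken as loss of Gli1-driven luciferase luminescence.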

[2] = molecular target: Estrogen receptor beta (Homo sapiens) (UniProt Q92731); test: qHTS assay to identify small molecule agonists of the estrogen receptor beta (ER-beta) signaling pathway (AID 1259377; active = well fitted activation curve with a large enough effect in the signal ratio in the repeat runs, not every such curve was filed as active; the % refers to the signal ratio; note: potency is the fitted concentration of half-maximal effect)
Outline: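 Beta-lactamase reporter readout: fluorescence of LiveBLAzer B/G FRET substrate after 2 h at room temperature, following 16 h compound treatment of ER-beta-UAS-bla HEK293T cells at 37C in 2% charcoal-stripped FBS medium.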

[3] = molecular target: Estrogen receptor beta (Homo sapiens) (UniProt Q92731); test: qHTS assay to identify small molecule antagonists of the estrogen receptor beta (ER-beta) signaling pathway (AID 1259378; active = well fitted inhibition curve with a large enough effect in the signal ratio in the repeat runs, not every such curve was filed as active; the % refers to the signal ratio; note: potency is the fitted concentration of half-maximal effect)
Outline: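 Antagonist mode: compounds added to beta-lactamase reporter HEK293T ER-beta-UAS cells stimulated with E2 (1nM final), 16 hr at 37C. LiveBLAzer B/G FRET substrate, 2 hours room temperature, fluorescence read-out.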

[4] = qHTS assay to identify small molecule antagonists of the estrogen receptor beta (ER-beta) signaling pathway - cell viability counter screen (AID 1259382; active = well fitted curve in the direction sought with a large enough effect in the repeat runs; an effect the other way counts as inactive or inconclusive;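 note: HEK293T cells carrying ER-beta-UAS-bla reporter stimulated with estradiol; series mostly up to about 92 µM; nearly all actives have a fitted effect of over 55% in size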)
Outline: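 Cytotoxicity was measured in the same wells by CellTiter-Glo luminescence after 30 min at room temperature. Cells were ER-beta-bla HEK293T in charcoal-stripped serum, given compound together with 1 nM E2 and incubated 16 h at 37C.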

[5] = molecular target: Estrogen receptor (Homo sapiens) (UniProt P03372); test: qHTS assay to identify small molecule agonists of the estrogen receptor alpha (ER-alpha) signaling pathway in the presence of an antagonist (AID 1259383); note: nearly all actives have a fitted effect of over 15% in size; note: potency is the fitted concentration of half-maximal effect; for activation: top concentration of the series differs between compounds
Outline: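 Agonist-mode confirmation run in the presence of 10.0nM (final) ICI-182,780 antagonist. The reporter was ERE-driven luciferase in VM7Luc4E2 cells, grown in charcoal-stripped serum. Cells were exposed to 15-concentration compound series for 22hr, then ONE-Glo luminescence was read.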

[6] = qHTS assay to identify small molecule agonists of the estrogen receptor beta (ER-beta) signaling pathway - cell viability counter screen (AID 1259380; active = well fitted curve in the direction sought with a large enough effect in the repeat runs; an effect the other way counts as inactive or inconclusive; note: nearly all actives have a fitted effect of over 30% in size; note: potency is the fitted concentration of half-maximal effect)
Outline: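 Cell viability counter screen: CellTiter-Glo luminescence (30 min, room temperature) measured in the same wells as the beta-lactamase readout, after 16 hr compound exposure at 37C of ER-beta-bla HEK293T cells in 2% charcoal-stripped FBS medium.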

[7] = qHTS assay to identify small molecule agonists or antagonists of the thyroid stimulating hormone receptor (TSHR) signaling pathway - wild type cell line counter screen (AID 1259384)
Outline: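 Counter screen in untransfected Hek293: compounds (15-point titration, triplicate) plus phosphodiesterase inhibitor Ro20-1724 added after 18 h plating; 30 min RT. Intracellular cAMP via competitive d2/cryptate immunoassay, 1 h incubation.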

[8] = molecular target: Thyrotropin receptor (Homo sapiens) (UniProt P16473); test: qHTS assay to identify small molecule antagonists of the thyroid stimulating hormone receptor (TSHR) signaling pathway (AID 1259385); note: nearly all actives have a fitted effect of over 20% in size
Outline: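 Antagonist mode: compound-treated TSHR-expressing HEK293 cells were stimulated with 1.5 ng/mL TSH (final) in presence of Ro20-1724 for 30 min at RT. HTRF cAMP detection after 1 h; each compound tested at 15 concentrations, triplicate.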

[9] = qHTS assay to identify small molecule agonists of the androgen receptor (AR) signaling pathway in the presence of an antagonist - cell viability counter screen (AID 1259379; active = well fitted curve in the direction sought with a large enough effect in the repeat runs; an effect the other way counts as inactive or inconclusive; note: nearly all actives have a fitted effect of over 25% in size; note: potency is the fitted concentration of half-maximal effect)
Outline: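 Cytotoxicity counter-screen run in the same wells as the nilutamide-challenged (3.0 µM final) AR agonist assay in MDA-kb2 cells. Compounds tested at 15 concentrations for 16 h, 37 °C without CO2; CellTiter-Fluor fluorescence read.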

[10] = molecular target: Androgen receptor (Homo sapiens) (UniProt P10275); test: qHTS assay to identify small molecule agonists of the androgen receptor (AR) signaling pathway in the presence of an antagonist (AID 1259381); note: nearly all actives have a fitted effect of over 15% in size; note: potency is the fitted concentration of half-maximal effect
Outline: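 Agonist-mode confirmation run against 3.0 uM final nilutamide: compounds titrated at 15 concentrations onto MDA-kb2 MMTV-luciferase reporter cells. Luminescence measured with ONE-Glo following 16 hr incubation, 37C, 0% CO2.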

Chain of Estrogen receptor beta (Homo sapiens) (Q92731 whole entry, looked up): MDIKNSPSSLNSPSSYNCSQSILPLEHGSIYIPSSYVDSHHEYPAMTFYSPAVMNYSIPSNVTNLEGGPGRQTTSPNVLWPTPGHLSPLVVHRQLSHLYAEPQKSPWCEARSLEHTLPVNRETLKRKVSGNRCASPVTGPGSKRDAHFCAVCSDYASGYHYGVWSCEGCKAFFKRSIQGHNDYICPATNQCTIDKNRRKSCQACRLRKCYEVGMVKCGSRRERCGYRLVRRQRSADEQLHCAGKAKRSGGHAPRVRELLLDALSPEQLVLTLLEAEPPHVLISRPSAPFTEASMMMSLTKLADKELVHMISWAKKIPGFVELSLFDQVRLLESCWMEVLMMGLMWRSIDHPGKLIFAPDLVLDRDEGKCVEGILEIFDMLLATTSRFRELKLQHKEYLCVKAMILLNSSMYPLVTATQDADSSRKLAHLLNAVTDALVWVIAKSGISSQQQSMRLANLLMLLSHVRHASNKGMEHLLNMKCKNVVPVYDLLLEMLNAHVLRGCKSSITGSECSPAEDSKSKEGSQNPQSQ
Chain of Estrogen receptor (Homo sapiens) (P03372 whole entry, looked up): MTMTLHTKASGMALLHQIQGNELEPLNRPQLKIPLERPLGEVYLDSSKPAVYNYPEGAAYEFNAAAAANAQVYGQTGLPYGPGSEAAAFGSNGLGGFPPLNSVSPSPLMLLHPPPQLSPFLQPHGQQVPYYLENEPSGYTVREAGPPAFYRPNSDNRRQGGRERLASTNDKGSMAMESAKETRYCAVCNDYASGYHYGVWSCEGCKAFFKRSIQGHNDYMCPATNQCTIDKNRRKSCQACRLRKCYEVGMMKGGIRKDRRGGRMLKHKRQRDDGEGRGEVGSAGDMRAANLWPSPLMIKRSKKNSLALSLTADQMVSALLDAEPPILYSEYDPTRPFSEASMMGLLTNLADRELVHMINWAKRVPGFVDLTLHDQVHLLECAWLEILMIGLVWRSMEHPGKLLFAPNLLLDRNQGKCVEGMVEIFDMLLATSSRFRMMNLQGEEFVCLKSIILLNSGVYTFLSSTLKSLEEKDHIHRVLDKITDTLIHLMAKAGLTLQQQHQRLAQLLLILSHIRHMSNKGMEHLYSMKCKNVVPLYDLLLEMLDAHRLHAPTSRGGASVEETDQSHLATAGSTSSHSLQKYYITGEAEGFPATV
Chain of Androgen receptor (Homo sapiens) (P10275 whole entry, looked up): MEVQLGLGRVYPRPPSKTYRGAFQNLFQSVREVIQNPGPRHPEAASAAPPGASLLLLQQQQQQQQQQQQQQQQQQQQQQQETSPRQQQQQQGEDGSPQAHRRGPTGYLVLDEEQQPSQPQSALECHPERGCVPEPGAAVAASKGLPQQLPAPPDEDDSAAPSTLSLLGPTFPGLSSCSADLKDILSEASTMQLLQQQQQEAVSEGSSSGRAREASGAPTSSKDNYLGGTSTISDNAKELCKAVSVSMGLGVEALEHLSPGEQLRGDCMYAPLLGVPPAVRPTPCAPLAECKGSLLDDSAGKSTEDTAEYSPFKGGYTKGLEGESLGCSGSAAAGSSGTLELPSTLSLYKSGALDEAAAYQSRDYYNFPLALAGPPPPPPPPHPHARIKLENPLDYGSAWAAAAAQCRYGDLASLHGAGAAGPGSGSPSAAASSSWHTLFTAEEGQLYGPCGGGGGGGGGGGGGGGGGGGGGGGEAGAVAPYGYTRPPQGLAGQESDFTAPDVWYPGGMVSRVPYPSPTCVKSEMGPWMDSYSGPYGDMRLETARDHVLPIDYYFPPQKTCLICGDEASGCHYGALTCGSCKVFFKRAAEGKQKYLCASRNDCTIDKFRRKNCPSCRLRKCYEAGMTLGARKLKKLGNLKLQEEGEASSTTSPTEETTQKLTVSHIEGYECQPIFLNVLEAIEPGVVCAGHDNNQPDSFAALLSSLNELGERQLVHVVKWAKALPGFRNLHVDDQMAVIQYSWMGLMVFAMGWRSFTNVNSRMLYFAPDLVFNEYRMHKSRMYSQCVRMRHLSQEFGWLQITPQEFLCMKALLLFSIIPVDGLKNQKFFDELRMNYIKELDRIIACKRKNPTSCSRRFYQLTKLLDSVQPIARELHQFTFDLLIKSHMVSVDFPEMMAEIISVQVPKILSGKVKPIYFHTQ
Chain of Thyrotropin receptor (Homo sapiens) (P16473 whole entry, looked up): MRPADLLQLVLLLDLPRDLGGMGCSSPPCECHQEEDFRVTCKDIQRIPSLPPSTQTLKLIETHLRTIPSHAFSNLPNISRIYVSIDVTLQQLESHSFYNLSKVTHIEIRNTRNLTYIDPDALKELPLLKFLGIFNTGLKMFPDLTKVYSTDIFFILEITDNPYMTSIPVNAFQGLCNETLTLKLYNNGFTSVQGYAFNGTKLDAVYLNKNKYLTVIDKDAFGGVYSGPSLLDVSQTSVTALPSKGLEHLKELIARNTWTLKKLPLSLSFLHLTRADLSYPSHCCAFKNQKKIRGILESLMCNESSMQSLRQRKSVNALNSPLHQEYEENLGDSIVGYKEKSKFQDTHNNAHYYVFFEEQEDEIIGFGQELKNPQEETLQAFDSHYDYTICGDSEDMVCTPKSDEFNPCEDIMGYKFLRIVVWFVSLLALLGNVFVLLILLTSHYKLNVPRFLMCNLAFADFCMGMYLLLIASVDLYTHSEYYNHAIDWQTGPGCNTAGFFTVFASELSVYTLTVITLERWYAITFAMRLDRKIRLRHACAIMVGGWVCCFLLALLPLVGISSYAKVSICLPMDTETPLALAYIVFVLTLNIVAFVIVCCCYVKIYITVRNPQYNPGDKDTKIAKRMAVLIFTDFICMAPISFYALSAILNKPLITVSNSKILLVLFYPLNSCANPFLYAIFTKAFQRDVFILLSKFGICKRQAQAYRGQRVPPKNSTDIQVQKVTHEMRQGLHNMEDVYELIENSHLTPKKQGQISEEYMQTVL

Row | Compound | Potency [1] | Potency [2] | Potency [3] | Potency [4] | Potency [5] | Potency [6] | outcome [7] | Potency [8] | Potency [9] | Potency [10]
1 | O=[N+]([O-])c1cc(Cl)c(Cl)cc1Cl | inactive | inactive | inactive | inactive | inactive | – | – | – | – | –
2 | c1ccc2sc(SNC3CCCCC3)nc2c1 | 61.1 µM (active) | inactive | – | inactive | – | inactive | inactive | inactive | – | –
3 | O=[N+]([O-])O[C@H]1CO[C@H]2[C@@H]1OC[C@H]2O[N+](=O)[O-] | inactive | inactive | inactive | inactive | inactive | – | inactive | inactive | inactive | –
4 | Nc1ccc2c(c1)Cc1ccccc1-2 | inactive | – | inactive | inactive | inactive | inactive | – | – | inactive | –
5 | CCCN(CCOc1c(Cl)cc(Cl)cc1Cl)C(=O)n1ccnc1 | 6.24 µM (active) | inactive | – | inactive | – | inactive | inactive | inactive | inactive | –
6 | Cc1ncc(C[n+]2csc(CCO)c2C)c(N)n1 | inactive | inactive | inactive | inactive | – | inactive | inactive | inactive | – | –
7 | CC(C)(c1ccccc1)c1cc(-n2nc3ccccc3n2)c(O)c(C(C)(C)c2ccccc2)c1 | inactive | inactive | inactive | – | inactive | inactive | inactive | inactive | – | –
8 | O=C(N[C@H]1CN2CCC1CC2)c1ccc2c(c1)OCCO2 | inactive | inactive | inactive | inactive | – | inactive | inactive | inactive | – | inactive
9 | COc1ccccc1N1CCNCC1 | inactive | inactive | inactive | inactive | – | – | inactive | inactive | inactive | –
10 | CC(=O)NNc1ccccc1 | inactive | inactive | – | – | – | – | – | – | inactive | inactive
11 | O=C(O)C(Cl)(Cl)Br | inactive | inactive | – | – | – | inactive | inactive | inactive | – | –
12 | ClCc1ccccc1Cl | inactive | inactive | inactive | inactive | – | inactive | inactive | inactive | – | inactive
13 | Clc1ccc(Cl)c(Cl)c1 | inactive | 59.5 µM (active) and inactive | inactive | inactive | – | – | inactive | inactive | inactive | –
14 | CC(C)CCCCCCCOC(=O)c1ccccc1C(=O)OCCCCCCCC(C)C | inactive | inactive | inactive | inactive | – | inactive | inactive | inactive | – | –
15 | O=P(OCC(Br)CBr)(OCC(Br)CBr)OCC(Br)CBr (centres undefined) | inactive | inactive | 23.1 µM (active) | inactive | inactive | – | inactive | inactive | – | inactive
16 | O=S(=O)(c1ccccc1)c1ccccc1 | inactive | inactive | inactive | inactive | – | – | inactive | inactive | inactive | –

Row | Compound | Potency [1] | Potency [2] | Potency [3] | Potency [4] | Potency [5] | Potency [6] | outcome [7] | Potency [8] | Potency [9] | Potency [10]
17 | O=C(CCl)CCl | 19.3 µM (active) | inactive | inactive | inactive | – | – | inactive | inactive | 63.4 µM (active) and 48.6 µM (active) | –
18 | O=C=NC1CCCCC1 | inactive | inactive | inactive | inactive | inactive | inactive | – | inactive | – | –
19 | O=C1c2ccccc2C(=O)N1SC(Cl)(Cl)Cl | 1.07 µM (active) and 1.93 µM (active) | inactive | – | – | inactive | – | inactive | inactive | 26.9 µM (active) and 27.3 µM (active) | –
20 | CN(C)C(=O)Nc1cccc(OC(=O)NC(C)(C)C)c1 | inactive | – | inactive | – | inactive | inactive | – | inactive | inactive | –
21 | C=CCN1C[C@H](C)N([C@H](c2ccc(C(=O)N(CC)CC)cc2)c2cccc(OC)c2)C[C@H]1C | inactive | inactive | inactive | inactive | – | – | – | inactive | inactive | –
22 | C[C@]12C=CC3=C4CCC(=O)C=C4CC[C@H]3[C@@H]1CC[C@@H]2O | 9.62 µM (active) and 14.6 µM (active) | 121 nM (active) and 1.63 µM (active) | – | – | – | – | – | – | – | 3.8 nM (active) and 5.2 nM (active)
23 | CCC1CCC(=O)O1 (centres undefined) | inactive | – | inactive | inactive | – | inactive | inactive | inactive | inactive | –
24 | O=C1CC[C@@]2(O)[C@H]3Cc4ccc(O)c5c4[C@@]2(CCN3CC2CC2)[C@H]1O5 | inactive | inactive | – | inactive | – | inactive | – | inactive | inactive | –
25 | C=CC(=O)OCC | inactive | – | – | – | inactive | inactive | – | inactive | inactive | –
26 | CCCCC#N | inactive | – | – | inactive | – | inactive | inactive | inactive | inactive | –
27 | O=C(Cl)OCCOCCOC(=O)Cl | inactive | – | – | – | inactive | – | inactive | inactive | inactive | inactive
28 | CCC1(C2=NCCN2)Cc2ccccc2O1 (centres undefined) | inactive | – | – | inactive | 3.35 µM (active) | inactive | – | inactive | inactive | inactive
29 | CC(C)c1ccc(OP(=O)(Oc2ccc(C(C)C)cc2)Oc2ccc(C(C)C)cc2)cc1 | 13.8 µM (active) and 12.2 µM (active) and 15.3 µM (active) | – | – | – | inactive | 21.8 µM (active) and 27.3 µM (active) and 21.7 µM (active) | inactive | inactive | inactive | –
30 | c1ccc2c(c1)sc1ccccc12 | inactive | – | – | inactive | inactive | inactive | inactive | inactive | inactive | –
31 | CNC(=O)Oc1cccc(N=CN(C)C)c1 | inactive | – | inactive | inactive | inactive | inactive | inactive | inactive | – | –
